The full data set covers some 7,900 targets. This sample favours those with a hit. About 0.6% of all pairs of compound and target were hits.
What follows are targets tested with c1cc(OCCN2CCCCC2)cc(-c2n[nH]c3ccc(-c4nnc[nH]4)cc23)c1 (assay: log2 fold change, soluble protein after heating vs DMSO (PISA); higher = thermal stabilisation; K562 cells, 10 uM, 30 min; active = over 0.2 and 3.5 SD of the protein, either way, in both replicates (recomputed)).
Outline: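 Quantification of soluble protein used TMTpro 16plex LC-MS/MS, with channel sums equalised. Samples were the supernatant after 21,000xg for 90 min of pooled aliquots from K562 cells (2×10^6 cells/mL) treated with 10 μM compound for 30 min, heated for 3 min over 48°C-58°C, and extracted in PBS with 0.5% NP-40 at 4°C. Values, from duplicates, describe thermal stability against control samples on a log2 fold-change scale.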

Sequence of UniProt Q9BX63 (Q9BX63 whole entry, looked up): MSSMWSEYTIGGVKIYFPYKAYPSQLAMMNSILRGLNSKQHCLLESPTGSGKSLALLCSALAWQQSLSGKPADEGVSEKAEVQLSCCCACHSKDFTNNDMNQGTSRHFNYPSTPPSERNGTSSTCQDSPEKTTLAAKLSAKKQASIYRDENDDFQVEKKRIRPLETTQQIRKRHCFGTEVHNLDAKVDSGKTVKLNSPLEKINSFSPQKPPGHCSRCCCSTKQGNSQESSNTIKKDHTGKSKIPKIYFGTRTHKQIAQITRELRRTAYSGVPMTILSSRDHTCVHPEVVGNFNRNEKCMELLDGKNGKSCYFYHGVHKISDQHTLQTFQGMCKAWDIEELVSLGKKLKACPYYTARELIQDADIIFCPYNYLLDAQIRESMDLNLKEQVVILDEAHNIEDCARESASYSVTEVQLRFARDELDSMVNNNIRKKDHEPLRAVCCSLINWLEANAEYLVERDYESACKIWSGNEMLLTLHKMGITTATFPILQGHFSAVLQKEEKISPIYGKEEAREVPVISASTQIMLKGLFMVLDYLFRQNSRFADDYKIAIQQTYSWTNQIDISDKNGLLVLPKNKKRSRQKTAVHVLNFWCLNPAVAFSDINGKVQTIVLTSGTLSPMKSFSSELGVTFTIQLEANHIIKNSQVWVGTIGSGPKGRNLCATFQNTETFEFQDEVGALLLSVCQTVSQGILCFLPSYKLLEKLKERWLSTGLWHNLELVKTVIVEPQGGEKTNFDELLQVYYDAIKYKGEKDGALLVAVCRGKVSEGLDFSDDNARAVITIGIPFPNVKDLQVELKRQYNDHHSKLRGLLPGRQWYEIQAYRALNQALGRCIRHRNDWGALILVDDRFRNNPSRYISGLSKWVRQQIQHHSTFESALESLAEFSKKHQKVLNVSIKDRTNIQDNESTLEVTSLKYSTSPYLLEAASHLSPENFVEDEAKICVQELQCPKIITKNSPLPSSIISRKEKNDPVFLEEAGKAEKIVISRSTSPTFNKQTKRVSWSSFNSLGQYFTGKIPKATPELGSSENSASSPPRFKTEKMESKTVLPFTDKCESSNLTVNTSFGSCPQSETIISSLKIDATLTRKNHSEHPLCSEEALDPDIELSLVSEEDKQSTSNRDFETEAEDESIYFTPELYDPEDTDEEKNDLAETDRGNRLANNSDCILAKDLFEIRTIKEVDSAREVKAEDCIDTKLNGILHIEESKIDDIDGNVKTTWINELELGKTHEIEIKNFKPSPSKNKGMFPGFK
Sequence of UniProt Q562R1 (Q562R1 whole entry, looked up): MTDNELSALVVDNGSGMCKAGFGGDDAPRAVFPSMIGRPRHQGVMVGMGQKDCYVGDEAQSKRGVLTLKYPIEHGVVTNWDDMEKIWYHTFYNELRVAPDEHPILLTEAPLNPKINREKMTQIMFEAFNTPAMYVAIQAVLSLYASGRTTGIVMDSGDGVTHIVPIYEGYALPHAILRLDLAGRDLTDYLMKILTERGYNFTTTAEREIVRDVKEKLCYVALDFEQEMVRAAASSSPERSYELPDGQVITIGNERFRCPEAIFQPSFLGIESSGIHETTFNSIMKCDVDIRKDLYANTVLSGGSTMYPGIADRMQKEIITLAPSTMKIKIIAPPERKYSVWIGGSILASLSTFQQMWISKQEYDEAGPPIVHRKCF
Sequence of UniProt Q96CW1 (Q96CW1 whole entry, looked up): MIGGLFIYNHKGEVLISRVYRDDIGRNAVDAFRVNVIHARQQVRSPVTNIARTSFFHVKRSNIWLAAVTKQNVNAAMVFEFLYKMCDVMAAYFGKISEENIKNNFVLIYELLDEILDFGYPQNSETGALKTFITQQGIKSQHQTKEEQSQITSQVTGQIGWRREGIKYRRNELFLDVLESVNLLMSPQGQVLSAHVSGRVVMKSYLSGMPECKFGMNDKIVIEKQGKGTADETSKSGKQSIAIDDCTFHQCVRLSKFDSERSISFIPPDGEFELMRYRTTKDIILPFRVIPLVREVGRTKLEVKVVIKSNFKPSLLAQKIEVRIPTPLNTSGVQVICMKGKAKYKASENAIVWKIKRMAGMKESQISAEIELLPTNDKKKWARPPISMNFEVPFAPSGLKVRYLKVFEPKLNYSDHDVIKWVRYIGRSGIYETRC
Sequence of UniProt P36405 (P36405 whole entry, looked up): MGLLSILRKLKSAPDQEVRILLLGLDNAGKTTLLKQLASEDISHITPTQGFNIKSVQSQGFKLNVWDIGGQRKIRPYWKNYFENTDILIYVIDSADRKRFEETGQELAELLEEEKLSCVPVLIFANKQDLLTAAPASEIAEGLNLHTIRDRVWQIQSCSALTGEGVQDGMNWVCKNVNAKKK
Sequence of UniProt Q9NWX5 (Q9NWX5 whole entry, looked up): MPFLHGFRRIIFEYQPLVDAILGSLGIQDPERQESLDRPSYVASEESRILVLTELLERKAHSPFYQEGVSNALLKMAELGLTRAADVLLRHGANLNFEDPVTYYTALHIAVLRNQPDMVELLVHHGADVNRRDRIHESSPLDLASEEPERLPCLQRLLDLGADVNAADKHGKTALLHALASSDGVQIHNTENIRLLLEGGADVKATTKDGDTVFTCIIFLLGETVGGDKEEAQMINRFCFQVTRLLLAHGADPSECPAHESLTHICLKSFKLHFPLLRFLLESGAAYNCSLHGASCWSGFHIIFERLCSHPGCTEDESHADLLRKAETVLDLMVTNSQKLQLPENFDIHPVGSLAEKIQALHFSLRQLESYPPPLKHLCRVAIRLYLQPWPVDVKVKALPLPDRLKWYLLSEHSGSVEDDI
Sequence of UniProt Q9UNA0 (Q9UNA0 whole entry, looked up): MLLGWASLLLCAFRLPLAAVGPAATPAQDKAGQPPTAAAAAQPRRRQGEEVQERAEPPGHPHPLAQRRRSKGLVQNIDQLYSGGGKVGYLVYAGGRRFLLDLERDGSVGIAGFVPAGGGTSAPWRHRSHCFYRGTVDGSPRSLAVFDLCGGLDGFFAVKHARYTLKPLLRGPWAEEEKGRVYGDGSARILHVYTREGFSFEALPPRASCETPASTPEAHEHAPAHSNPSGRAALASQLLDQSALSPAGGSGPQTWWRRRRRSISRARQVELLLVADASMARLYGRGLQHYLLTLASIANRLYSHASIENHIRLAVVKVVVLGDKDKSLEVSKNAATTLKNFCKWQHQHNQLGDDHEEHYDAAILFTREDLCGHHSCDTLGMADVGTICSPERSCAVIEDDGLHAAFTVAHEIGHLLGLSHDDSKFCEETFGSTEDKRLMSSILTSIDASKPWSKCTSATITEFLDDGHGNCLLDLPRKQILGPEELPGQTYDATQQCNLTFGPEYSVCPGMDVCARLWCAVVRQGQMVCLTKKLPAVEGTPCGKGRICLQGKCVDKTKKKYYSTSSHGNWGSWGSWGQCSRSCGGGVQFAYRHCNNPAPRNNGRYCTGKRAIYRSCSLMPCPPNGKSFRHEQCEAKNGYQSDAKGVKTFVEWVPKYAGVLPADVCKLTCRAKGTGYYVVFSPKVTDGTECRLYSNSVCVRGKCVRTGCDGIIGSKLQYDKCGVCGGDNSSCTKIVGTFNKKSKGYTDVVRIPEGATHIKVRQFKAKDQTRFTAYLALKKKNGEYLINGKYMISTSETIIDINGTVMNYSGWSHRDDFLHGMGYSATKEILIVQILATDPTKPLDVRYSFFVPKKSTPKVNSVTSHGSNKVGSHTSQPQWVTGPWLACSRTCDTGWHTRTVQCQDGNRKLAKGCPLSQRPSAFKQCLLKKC
Sequence of UniProt Q00973 (Q00973 whole entry, looked up): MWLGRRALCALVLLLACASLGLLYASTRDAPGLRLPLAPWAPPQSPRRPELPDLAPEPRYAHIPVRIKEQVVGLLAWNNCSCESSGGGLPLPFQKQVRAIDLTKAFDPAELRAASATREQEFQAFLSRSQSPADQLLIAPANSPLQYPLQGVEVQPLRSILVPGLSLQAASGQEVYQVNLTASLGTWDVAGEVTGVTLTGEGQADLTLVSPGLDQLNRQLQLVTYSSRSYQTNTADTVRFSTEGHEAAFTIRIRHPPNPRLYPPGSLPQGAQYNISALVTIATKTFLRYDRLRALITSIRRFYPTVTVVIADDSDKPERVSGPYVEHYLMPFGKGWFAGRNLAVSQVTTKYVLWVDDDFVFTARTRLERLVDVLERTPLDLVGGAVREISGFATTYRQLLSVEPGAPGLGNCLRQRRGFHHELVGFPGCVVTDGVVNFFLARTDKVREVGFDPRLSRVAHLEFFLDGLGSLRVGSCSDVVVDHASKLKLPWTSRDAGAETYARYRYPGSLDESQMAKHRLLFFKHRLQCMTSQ
Sequence of UniProt Q9NYF8 (Q9NYF8 whole entry, looked up): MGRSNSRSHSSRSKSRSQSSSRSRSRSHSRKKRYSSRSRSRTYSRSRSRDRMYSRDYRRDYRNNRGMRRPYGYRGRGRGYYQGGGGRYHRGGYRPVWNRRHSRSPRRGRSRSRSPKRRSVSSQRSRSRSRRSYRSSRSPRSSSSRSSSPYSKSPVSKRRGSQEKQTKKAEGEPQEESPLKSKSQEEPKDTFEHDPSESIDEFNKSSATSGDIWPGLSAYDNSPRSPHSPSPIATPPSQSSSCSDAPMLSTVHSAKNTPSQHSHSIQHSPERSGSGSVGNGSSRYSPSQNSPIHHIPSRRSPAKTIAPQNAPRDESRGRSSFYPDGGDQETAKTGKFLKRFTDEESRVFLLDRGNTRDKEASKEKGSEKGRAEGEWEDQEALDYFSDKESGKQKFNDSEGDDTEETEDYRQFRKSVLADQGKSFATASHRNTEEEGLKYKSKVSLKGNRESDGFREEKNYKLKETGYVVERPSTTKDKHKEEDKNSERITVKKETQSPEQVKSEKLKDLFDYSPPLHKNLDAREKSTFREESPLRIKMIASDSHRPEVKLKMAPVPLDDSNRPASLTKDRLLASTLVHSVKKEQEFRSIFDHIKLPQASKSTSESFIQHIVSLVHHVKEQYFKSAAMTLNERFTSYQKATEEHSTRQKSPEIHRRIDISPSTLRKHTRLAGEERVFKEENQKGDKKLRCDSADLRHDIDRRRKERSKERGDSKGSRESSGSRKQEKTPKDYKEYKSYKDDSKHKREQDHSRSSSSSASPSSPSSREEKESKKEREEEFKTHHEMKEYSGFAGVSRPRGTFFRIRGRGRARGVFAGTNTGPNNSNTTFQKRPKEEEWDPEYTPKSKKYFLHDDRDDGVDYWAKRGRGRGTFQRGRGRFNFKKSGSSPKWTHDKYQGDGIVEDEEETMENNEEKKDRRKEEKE

log2 fold change, inactive:
ARL3 (UniProt P36405) -0.022
ABCA4 (UniProt P78363) 0.157
ALG14 (UniProt Q96F25) -0.123
AFDN isoform 5 (UniProt P55196) -0.068
AP2M1 (UniProt Q96CW1) -0.209
ASB6 (UniProt Q9NWX5) 0.07
ATOX1 (UniProt O00244) -0.004
ADAMTS5 (UniProt Q9UNA0) 0.051
ATP7B (UniProt P35670) -0.023
ATRN (UniProt O75882) -0.092
BRD3 (UniProt Q15059) -0.002
ACP1 (UniProt P24666) -0.014
BRIP1 (UniProt Q9BX63) 0.077
ATXN3 isoform 1 (UniProt P54252) -0.015
ARRDC1 (UniProt Q8N5I2) -0.001
ACTBL2 (UniProt Q562R1) -0.1
AIP (UniProt O00170) 0.036
ARHGAP25 isoform 4 (UniProt P42331) -0.049
ABHD11 (UniProt Q8NFV4) -0.009
ATF1 (UniProt P18846) -0.091
ARGLU1 (UniProt Q9NWB6) -0.208
BCLAF1 (UniProt Q9NYF8) -0.31
B4GALNT1 (UniProt Q00973) 0.064

From the supplement of paper PMC10849652
